# Several values for one entry are separate records, joined by “and”; a condition that tells them apart may be missing. Equal entries are not always repeated. Records with an inconclusive call do not appear. Activity calls are given as the source filed them. Unless noted, calls come from the whole dose curve. Numbered stars: 1 amine (or outer) side, 2 acyl side, 3 side chain; on linkers, the order of the positions; unused ones are H or OH. Bridge positions count the residues as written; N and C are the ends. Square brackets hold non-standard residues; d marks the D form. Peptide text beside a SMILES is read from it. I, II: the chains in the order shown. Actinocin(9to1) = Cc1c2oc3c(C)ccc(C(=O)[*:1])c3nc-2c(C(=O)[*:2])c(N)c1=O; NMeV = CN[C@H](C(=O)O)C(C)C; Sar = CNCC(=O)O
# Tests used:
# [1] = Cell Proliferation Assay against the HBL1 Cell Line (AID 651646; active = well fitted curve in the direction sought with a large enough effect; an effect the other way counts as inactive or inconclusive;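 note: cells exposed to compound for 48 h before reading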); details: HBL1 DLBCL cells; at 92.2 µM (top of the series) unless noted
# Procedure, shortened: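 Luminescent ATP read-out (CellTiter-Glo) after 48 h compound exposure of HBL1 cells at 37 °C; percent activity was scaled between DMSO as 100% and 9.2 uM bortezomib (final) as 0%.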
# [2] = Cell Proliferation Assay against the TMD8 Cell Line (Caspase readout at 16 hrs) (AID 651712; active = well fitted curve in the direction sought with a large enough effect; an effect the other way counts as inactive or inconclusive; note: potency is the fitted concentration of half-maximal effect); details: TMD8 lymphoma cells, caspase activation luminescence
# Procedure, shortened: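 Apoptotic response of TMD8 cells was judged from caspase 3/7 activation following a 16 hour compound incubation at 37 °C. Luminescent signal was converted to percent activity, with DMSO set as 0% and 9.2 uM final bortezomib as 100%.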
# [3] = Cell Proliferation Assay against the TMD8 Cell Line (Caspase readout at 8 hrs) (AID 651713; active = well fitted curve in the direction sought with a large enough effect; an effect the other way counts as inactive or inconclusive; note: potency is the fitted concentration of half-maximal effect)
# Procedure, shortened: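 TMD8 cells in RPMI plus 5% FBS were treated with compound for 8 h at 37C. Caspase 3/7 activation was read by Caspase-Glo luminescence. Percent activity was scaled from DMSO (0%) to 9.2 uM bortezomib final (100%).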
# [4] = qHTS assay for small molecule activators of the p53 signaling pathway (AID 651743; active = well fitted activation curve with a large enough effect in the signal ratio, not every such curve was filed as active; the % refers to the signal ratio; note: potency is the fitted concentration of half-maximal effect; for activation: % of control where 0% means no effect); details: HCT-116 p53RE-bla, beta-lactamase FRET ratio, 16 h; activation: stronger effect = higher value
# Procedure, shortened: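 Read-out is fluorescence intensity from the LiveBLAzer B/G FRET substrate, added for 2 hours at room temperature after HCT-116 p53RE-bla cells had been incubated with compounds for 16 hours at 37 C.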
# [5] = qHTS assay for small molecule activators of the nuclear factor-kappa B (NF-kB) signaling pathway (AID 651749; active = well fitted activation curve with a large enough effect in the signal ratio; the % refers to the signal ratio; note: % of control where 0% means no effect); details: NF-kB-bla ME-180 cells, beta-lactamase FRET ratio, 16 h; stronger effect = higher value
# Procedure, shortened: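 Readout: beta-lactamase reporter driven by an NF-kB response element, detected fluorescently as loss of FRET. Cells were the ME-180 line, treated 16 hr at 37C with pin-transferred compound.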
# [6] = qHTS assay for small molecule disruptors of the mitochondrial membrane potential - 1 hr assay (AID 651754); note: nearly all actives have a fitted effect of over 35% in size; note: potency is the fitted concentration of half-maximal effect
# Procedure, shortened: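 HepG2 cells, attached overnight, were exposed to compound for 1 hr at 37C, then stained 30 min with a potentiometric dye. Ratio of red aggregate (590nm) to green monomer (535nm) fluorescence reports membrane potential; collapse shifts signal toward green.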
# [7] = qHTS assay for small molecule disruptors of the mitochondrial membrane potential - 5 hr assay (AID 651755); note: nearly all actives have a fitted effect of over 40% in size; note: potency is the fitted concentration of half-maximal effect
# Procedure, shortened: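 HepG2, 2,000 cells/well, overnight attach; cpd or DMSO 5 hr, 37C/5% CO2; Mito-MPS 30 min 37C; fluor 490/535 + 540/590 nm.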
# [8] = biological target: Tumor necrosis factor (Homo sapiens) (UniProt P01375); test: qHTS assay to identify small molecules that stimulate Tumor Necrosis Factor-alpha (TNF-alpha) secretion (AID 651757; active = well fitted curve in the direction sought with a large enough effect in the signal ratio; the % refers to the signal ratio; note: 0% is about no effect)
# Tumor necrosis factor (Homo sapiens), sequence (P01375 whole entry, looked up): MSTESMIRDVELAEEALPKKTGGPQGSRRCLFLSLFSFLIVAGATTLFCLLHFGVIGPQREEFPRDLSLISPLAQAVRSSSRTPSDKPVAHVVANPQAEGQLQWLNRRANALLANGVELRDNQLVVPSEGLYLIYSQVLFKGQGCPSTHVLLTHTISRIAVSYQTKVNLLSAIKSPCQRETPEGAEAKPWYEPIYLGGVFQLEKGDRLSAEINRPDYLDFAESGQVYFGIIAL
# Procedure, shortened: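 THP-1 cells (3000/well) exposed to compounds 17 hrs at 37 C. Secreted TNF-alpha detected by HTRF with cryptate- and XL665-labeled anti-TNF-alpha antibodies after 3 hr at room temperature.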
# [9] = qHTS assay for small molecule agonists of the antioxidant response element (ARE) signaling pathway (AID 651741; active = well fitted activation curve with a large enough effect in the signal ratio; the % refers to the signal ratio; note: potency is the fitted concentration of half-maximal effect; for activation: % of control where 0% means no effect)
# Procedure, shortened: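 Quantitative HTS in HepG2 cells stably expressing an ARE-beta-lactamase reporter; 16 h compound exposure at 37 C, followed by 2 h room-temperature incubation with LiveBLAzer B/G FRET substrate and fluorescence measurement.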
# [10] = qHTS assay to identify small molecules that stimulate interleukin-8 (IL-8) secretion (AID 651758; active = well fitted activation curve with a large enough effect in the signal ratio; the % refers to the signal ratio; note: potency is the fitted concentration of half-maximal effect; for activation: 0% is about no effect)
# Procedure, shortened: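 Secreted IL-8 measured by TR-FRET sandwich (cryptate and XL665 antibodies) from THP-1 cells exposed to compound overnight (16 hrs, 37 C).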
smiles,measurement,setting,value
COc1cccc2c1C(=O)c1c(O)c3c(c(O)c1C2=O)C[C@@](O)(C(=O)CO)C[C@@H]3O[C@H]1C[C@H](N)[C@H](O)[C@H](C)O1,"viability, percent of control",[1],20.5% [at 46.1 µM]
same,Potency,[2],0.0372 µM (active)
same,Potency,[3],3.32 µM (active)
same,Potency,[4],1.58 µM (active)
same,activation,[5],-4.76% (inactive)
same,Potency,[6],2.66 µM (active)
same,Potency,[7],2.66 µM (active)
NC(=NCCCCCCN=C(N)/N=C(\N)Nc1ccc(Cl)cc1)/N=C(\N)Nc1ccc(Cl)cc1,outcome,[8],inactive
CC(C)(C)CC(C)(C)c1ccc(OCCOCC[N+](C)(C)Cc2ccccc2)cc1,activation,[4],20.5% (inactive)
same,Potency,[7],inactive
same,outcome,[8],inactive
Oc1c(Cl)cc(Cl)cc1Sc1cc(Cl)cc(Cl)c1O,Potency,[4],7.94 µM (active) and 14.1 µM (active)
same,Potency,[6],10.6 µM (active)
same,Potency,[7],13.3 µM (active)
same,outcome,[8],inactive
CC(O)(P(=O)(O)O)P(=O)(O)O,Potency,[9],inactive
Oc1ccc(Cl)cc1Sc1cc(Cl)ccc1O,outcome,[8],inactive
same,Potency,[10],inactive
CC(=O)O[C@]1(C(C)=O)CC[C@H]2[C@@H]3C[C@H](C)C4=CC(=O)CC[C@]4(C)[C@H]3CC[C@@]21C,Potency,[9],27.3 µM (active)
same,activation,[4],-2.08% (inactive) and -7.09% (inactive)
same,activation,[5],-2.22% (inactive) and -5.39% (inactive)
same,Potency,[6],inactive
same,outcome,[8],inactive
Oc1ccc(O)cc1,Potency,[9],2.11 µM (active)
same,activation,[5],-1.26% (inactive)
same,Potency,[6],inactive
same,Potency,[7],inactive
same,Potency,[10],66.8 µM (active)
CC/C(=C(/CC)c1ccc(O)cc1)c1ccc(O)cc1,Potency,[9],24.3 µM (active) and 29.8 µM (active)
same,activation,[4],37.6% (inactive)
same,outcome,[8],inactive
COc1cccc2c1C(=O)c1c(O)c3c(c(O)c1C2=O)C[C@@](O)(C(C)=O)C[C@@H]3O[C@H]1C[C@H](N)[C@H](O)[C@H](C)O1,Potency,[6],6.68 µM (active)
same,Potency,[7],5.96 µM (active)
Cc1cc(=O)n(-c2ccccc2)n1C,Potency,[9],inactive
same,activation,[4],0.703% (inactive)
same,activation,[5],-1.22% (inactive)
CC(C)(Oc1ccc(Cl)cc1)C(=O)O,Potency,[9],inactive
same,activation,[4],0.845% (inactive)
C[C@]12CC[C@@H]3c4ccc(O)cc4CC[C@H]3[C@@H]1CC[C@@H]2O,activation,[4],8.17% (inactive)
same,outcome,[8],inactive
Nc1ccn([C@@H]2O[C@H](CO)[C@@H](O)C2(F)F)c(=O)n1,"viability, percent of control",[1],55.7%
same,Potency,[2],0.0382 µM (active)
CN(C)C(=S)SC(=S)N(C)C,activation,[4],-1.54% (inactive)
same,activation,[5],-1.81% (inactive)
C=CCc1ccc(O)c(OC)c1,Potency,[9],inactive
same,activation,[4],0.303% (inactive) and -4.38% (inactive)
same,outcome,[8],inactive
CCCCCCc1ccc(O)cc1O,Potency,[9],66.8 µM (active)
same,activation,[4],7.68% (inactive) and 3.42% (inactive)
same,Potency,[6],37.6 µM (active)
same,Potency,[7],37.6 µM (active)
same,outcome,[8],inactive
CC(O)C(=O)O (stereo unspecified),Potency,[9],inactive
same,activation,[4],-0.0251% (inactive)
same,activation,[5],-0.579% (inactive)
same,Potency,[6],inactive
same,Potency,[7],inactive
same,outcome,[8],inactive
same,Potency,[10],inactive
Oc1c(I)cc(Cl)c2cccnc12,Potency,[9],26.6 µM (active)
same,activation,[4],24.3% (inactive)
same,outcome,[8],inactive
same,Potency,[10],inactive
C[C@H]1C[C@H]2[C@@H]3CCC4=CC(=O)C=C[C@]4(C)[C@@]3(Cl)[C@@H](O)C[C@]2(C)[C@@]1(O)C(=O)CO,activation,[4],-5.8% (inactive)
O=C(O)CCCCC(=O)O,Potency,[9],inactive
same,activation,[4],-1.12% (inactive)
same,activation,[5],1% (inactive)
same,outcome,[8],inactive
same,Potency,[10],inactive
Nc1ccc(C(=O)O)cc1,Potency,[9],inactive
same,activation,[4],-1.83% (inactive)
same,activation,[5],0.93% (inactive)
same,outcome,[8],inactive
same,Potency,[10],inactive
O=c1ccc2ccccc2o1,Potency,[9],501 µM (active)
same,activation,[4],-4.62% (inactive) and -2.73% (inactive) and -3.41% (inactive)
same,activation,[5],-0.596% (inactive) and -0.85% (inactive) and -2.41% (inactive)
same,outcome,[8],inactive
same,Potency,[10],inactive
C=C(CC)C(=O)c1ccc(OCC(=O)O)c(Cl)c1Cl,Potency,[9],2.37 µM (active)
same,outcome,[8],inactive
O=C1OC(c2ccc(O)cc2)(c2ccc(O)cc2)c2ccccc21,Potency,[9],inactive
same,activation,[4],9.17% (inactive) and -8.34% (inactive)
same,activation,[5],-1.2% (inactive) and -2.62% (inactive)
same,outcome,[8],inactive
same,Potency,[10],inactive
COc1cc2c(cc1O)CC[C@@H]1[C@@H]2CC[C@]2(C)[C@@H](O)CC[C@@H]12,Potency,[3],inactive
COC1=CC(=O)C[C@@H](C)[C@]12Oc1c(Cl)c(OC)cc(OC)c1C2=O,activation,[5],-1.44% (inactive)
same,Potency,[6],inactive
same,Potency,[7],inactive
same,Potency,[10],inactive
CN(C)/N=N/c1nc[nH]c1C(N)=O,Potency,[9],inactive
same,Potency,[10],75 µM (active)
"Cc1c2oc3c(C)ccc(C(=O)N[C@@H]4C(=O)N[C@H](C(C)C)C(=O)N5CCC[C@H]5C(=O)N(C)CC(=O)N(C)[C@@H](C(C)C)C(=O)O[C@@H]4C)c3nc-2c(C(=O)N[C@@H]2C(=O)N[C@H](C(C)C)C(=O)N3CCC[C@H]3C(=O)N(C)CC(=O)N(C)[C@@H](C(C)C)C(=O)O[C@@H]2C)c(N)c1=O (I: T[dV]P[Sar][NMeV] / II: T[dV]P[Sar][NMeV]; ester I:1-I:C, II:1-II:C; linker I:N-II:N via Actinocin(9to1))",activation,[4],-13% (inactive)
same,Potency,[6],inactive
same,Potency,[7],inactive
same,outcome,[8],inactive
CC(=O)Oc1ccc(C(c2ccc(OC(C)=O)cc2)c2ccccn2)cc1,activation,[4],13.1% (inactive)
same,Potency,[6],inactive
same,Potency,[7],inactive
same,outcome,[8],inactive

# Reference: PubChem BioAssay (NCATS)
